Sampled rows, rich in hits. Any-hit rate of the full collection: about 21%.
Pf growth 96h = Primary qHTS for delayed death inhibitors of the malarial parasite plastid, 96 hour incubation | P. falciparum luciferase reporter growth, 96 h | Potency, µM (doses to about 28.7 µM), for inactives: at the top dose activity change, negative = inhibition, most hits filed as inhibitors | hit rate 6.9% among 320,000; further: potency means the concentration at half of the fitted maximal effect; on the % scale 0 is the no-effect control and ±100 the full control effect
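Plates of compound plus infected erythrocytes (2% hematocrit, 0.05% parasitemia final) incubate 96 hours, 37 C, 5% CO2. Detection reagent added; reduced luminescence from the parasites' luciferase reporter flags inhibition.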
Pf growth 48h = Primary qHTS for delayed death inhibitors of the malarial parasite plastid, 48 hour incubation; P. falciparum luciferase growth in erythrocytes, 48 h; Potency, µM (highest dose often 28.7 µM), for the others: top-dose activity change, negative = inhibition, most hits filed as inhibitors; hit rate 5.9% among 310,000; AID 504832, 2011; further: potency means the concentration at half of the fitted maximal effect; on the % scale 0 is the no-effect control and ±100 the full control effect
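Parasite viability was followed by luminescence of a genomically integrated firefly luciferase. Cultures held 0.1% parasitemia at 2% hematocrit (final), incubated under 5% CO2 at 37 C.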
NS1 inh = qHTS Assay for Inhibitors of Influenza NS1 Protein Function; Potency, µM (titrated, usually from 46.1 µM), for the others: at the highest dose activity, positive = more growth; hit rate 0.4% among 270,000; AID 2326, 2010; calls by dose curve; further: potency means the concentration at half of the fitted maximal effect; actives are rising curves; nearly all actives have a fitted effect of over 50% in size
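OD600 was taken as the measure of yeast growth restored by compound in an NS1-expressing S. cerevisiae strain. Cells had been washed out of glucose medium and diluted 1:100 into galactose -URA medium, pH 6.0.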
Cycloheximide cs = Cycloheximide Counterscreen for Small Molecule Inhibitors of Shiga Toxin; max response, %; cell reporter, cycloheximide protein synthesis inhibition counterscreen; hit rate 12% among 300,000; in the data active means max response mostly above about 13%, no sharp cut-off; inactive means mostly below about 14%; further: read at 38.3 µM for the half of the compounds with a filed dose; 0% is about no effect
Shiga inhibitor = A qHTS for Small Molecule Inhibitors of Shiga Toxin | Vero cells, Shiga toxin protein synthesis inhibition reporter | inhibition, % at 38.7 µM | hit rate 9.2% among 290,000 | AID 2315, 2010; in the data active means inhibition mostly above about 28%, no sharp cut-off; inactive means mostly below about 43%; further: 0% is about no effect
SARS PLpro yeast = qHTS of Yeast-based Assay for SARS-CoV PLP | hit rate 0.19% among 330,000 | Potency, µM (top dose mostly 32.9 µM), without a hit: top-dose activity, positive = growth rescue, usual class: activators | S. cerevisiae expressing SARS-CoV PLpro, growth rescue; calls by dose curve; further: potency means the concentration at half of the fitted maximal effect; 0% is about no effect; nearly all actives have a fitted effect of over 55% in size
* marks the source's active call; other numbers are inactive results; u = inconclusive; x = not tested or not shown. Unless noted, the call rests on the fitted dose curve; in most records, active means well fitted inhibition curve with a large enough effect; inconclusive means small, poorly fitted or top-dose-only effect, or another doubt; inactive means no such curve, though single readings can be large or run the other way.

SMILES | Pf growth 96h | Pf growth 48h | NS1 inh | Cycloheximide cs | Shiga inhibitor | SARS PLpro yeast
Brc1ccc(/C=N/Nc2ccc3ccccc3n2)cc1 | u | 93.3% | -11.1% | 55.1* | 120.4* | -7.9%
CCOc1ccccc1NC(=O)C1CCCN(S(=O)(=O)c2ccc3c(c2)C(C)(C)C(=O)N3C)C1 (configuration not stated) | 0.4% | u | 2.5% | 1.5 | -1.9 | 1.2%
Cc1ccccc1CNC(=O)Cc1ccccc1[N+](=O)[O-] | u | 77.3% | 0.0% | 58.4* | 61.9* | 12.0%
COC(=O)c1ccc(COc2ccc(/C=C(\C#N)c3nc4ccccc4[nH]3)cc2OC)o1 | u | 1.31µM* | 16.5% | 32.6* | 81.3* | 25.8%
COc1ccc(C2=Nn3c(nnc3C(F)(F)F)SC2)cc1 | -4.1% | -12.1% | 1.4% | -1.1 | -8.5 | -1.8%
Cc1ccc(NCc2ccccc2F)cc1 | 1.1% | -1.0% | -13.9% | 9.1 | 28.6* | -0.3%
COc1cccc(COCC(O)Cn2cnc3cc(C)c(C)cc32)c1 (configuration not stated) | u | -5.9% | x | 2.0 | -6.9 | -4.7%
O=C(CC1C(=O)NCCN1Cc1cccc(F)c1)NC1CCCCC1 (configuration not stated) | 23.4% | 12.8% | 13.9% | 1.1 | -29.6 | 10.4%
Cc1cccc(C)c1OCCNC(=O)CCC(=O)c1ccccc1 | 36.0% | 4.1% | -5.8% | 0.2 | -10.7 | u
N#Cc1nc(COc2ccc(Br)cc2)oc1N1CCCCCC1 | u | x | -90.9% | 9.2 | -3.5 | -12.1%
O=C1NC2(CCCCCC2)N=C1c1ccc(Br)cc1 | 38.2% | 24.6% | x | 10.3 | -3.2 | -2.5%
O=C(CSCc1ccc(F)cc1)Nc1ccccc1C(=O)N1CCOCC1 | 3.2% | 14.9% | 7.5% | -6.1 | -10.8 | -7.0%
COc1cc(C(=O)NCC(c2ccco2)N2CCc3ccccc32)cc(OC)c1OC (configuration not stated) | -17.1% | -14.0% | x | x | x | 0.3%
C[C@H]1C[C@H]2[C@@H]3CCC4=CC(=O)C=C[C@]4(C)[C@@]3(Cl)[C@@H](O)C[C@]2(C)[C@@]1(O)C(=O)CO | u | 8.6% | -3.6% | -2.0 | -4.8 | 0.0%
CC(C)C[C@H](NC(=O)NCc1ccccc1Cl)C(=O)O | 0.928µM* | 6.9% | 6.7% | -3.6 | 23.9 | -1.9%
Cc1nn(C)cc1C(C(=O)NC1CCCCC1)N(C(=O)Cc1cccs1)c1ccc(Cl)cc1 (configuration not stated) | 45.3% | -4.3% | -5.9% | -1.2 | -11.3 | 6.1%
CCC1(c2ccccc2)NC(=O)N(CC(=O)Nc2cc(S(=O)(=O)N3CCCCC3)ccc2N(C)C)C1=O (configuration not stated) | u | u | x | x | x | -0.5%
CCC(=O)NC(=S)Nc1ccc(NC(=O)c2cc3ccccc3o2)c(OC)c1 | u | 12.1% | -1.1% | 0.5 | 29.7* | -0.9%
Cn1ccnc1Sc1nc2ccccc2nc1NS(=O)(=O)c1ccccc1 | u | u | 3.0% | 55.6* | 102.5* | 14.7%
CCN1C(=O)[C@@H]2C(C(=O)c3cnccn3)=NN[C@@H]2C1=O | 50.6% | 13.5% | 4.9% | -1.7 | -13.5 | 0.8%
O=S(=O)(NCc1cccnc1)c1ccc2c(c1)OCCO2 | 13.1µM* | 1.9% | 15.9% | -0.8 | -2.5 | 17.8%
NC(=O)c1cn(-c2ccccc2)nc1-c1cc2ccccc2oc1=O | -19.3% | x | 1.1% | -3.6 | -14.2 | 13.4%
O=C(CNC(=O)c1ccco1)NCC(c1ccco1)N1CCCCC1 (configuration not stated) | -27.4% | -27.2% | x | x | x | 2.8%
